# Activity calls are given as the source filed them. Rule for the calls: active = hit-call score of the fitted dose curve at least 0.9, where 1 is the maximum; inactive = score below 0.9.
# Tests used:
# [1] = read-out: TIMP metallopeptidase inhibitor 2 (TIMP2), TIMP2 (gene 7077); assay: BSK_KF3CT_TIMP2: BioMAP Diversity Plus: KF3CT Assay for TIMP metallopeptidase inhibitor 2 (TIMP2) Biomarker Activity (AID 2283071); details: primary human keratinocytes with fibroblasts; actives raise or lower the signal
# Procedure, shortened: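 Measurements come from ELISA detection of TIMP-2 at 24 hours in a dosed human keratinocyte and foreskin fibroblast co-culture. DMSO serves as negative control and baseline.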
# [2] = read-out: Transforming growth factor beta 1 (TGFb1), TGFB1 (gene 7040); assay: BSK_KF3CT_TGFb1: BioMAP Diversity Plus: KF3CT Assay for Transforming growth factor beta 1 (TGFb1) Biomarker Activity (AID 2283072); details: primary human keratinocytes with fibroblasts; actives raise or lower the signal
# Procedure, shortened: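 TGF-b1 ELISA on a 24 h dosed co-culture of human keratinocytes and foreskin fibroblasts; cytotoxicity tracked in parallel cultures by SRB staining.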
# [3] = read-out: C-C motif chemokine 2 (Homo sapiens) (UniProt P13500); assay: BSK_KF3CT_MCP1: BioMAP Diversity Plus: KF3CT Assay for Monocyte Chemoattractant Protein 1 (MCP1/CCL2) Biomarker Activity (AID 2283073); details: primary human keratinocytes with fibroblasts; actives raise or lower the signal
# Procedure, shortened: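 Biomarker MCP-1 is measured by ELISA in primary human keratinocytes co-cultured with foreskin fibroblasts, 24 h after chemical treatment; DMSO serves as the negative control and activity baseline.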
# [4] = read-out: Matrix Metallopeptidase 9 (MMP9), MMP9 (gene 4318); assay: BSK_KF3CT_MMP9: BioMAP Diversity Plus: KF3CT Assay for Matrix Metallopeptidase 9 (MMP9) Biomarker Activity (AID 2283074); details: primary human keratinocytes with fibroblasts; actives raise or lower the signal;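 for AC50: MMP9 protein level quantified by ELISA in the co-culture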
# Procedure, shortened: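 MMP-9 quantified by ELISA after 24 h chemical treatment of primary human skin keratinocyte/fibroblast co-cultures; gain or loss fitted against DMSO, with parallel SRB staining (0.1% SRB, 560 nm) for overt cytotoxicity.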
# [5] = read-out: urokinase plasminogen activator (uPA), PLAU (gene 5328); assay: BSK_KF3CT_uPA: BioMAP Diversity Plus: KF3CT Assay for urokinase plasminogen activator (uPA) Biomarker Activity (AID 2283075); details: primary human keratinocytes with fibroblasts; actives raise or lower the signal
# Procedure, shortened: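 ELISA read-out of uPA 24 h after dosing human skin keratinocytes co-cultured with foreskin fibroblasts. Signal change fitted both ways relative to DMSO; sulforhodamine B on parallel cultures marks overt cytotoxicity.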
# [6] = read-out: E-selectin (Homo sapiens) (UniProt P16581); assay: BSK_LPS_Eselectin: BioMAP Diversity Plus: LPS Assay for Eselectin Biomarker Activity (AID 2283077); details: primary human HUVEC with PBMC; actives raise or lower the signal
# Procedure, shortened: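 Dose chemical onto LPS-driven HUVEC/PBMC co-culture; after 24 h, run ELISA for E-selectin; fit up- and down-going responses relative to DMSO control.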
# [7] = read-out: Interleukin-8 (IL8), CXCL8 (gene 3576); assay: BSK_LPS_IL8: BioMAP Diversity Plus: LPS Assay for Interleukin-8 (IL8) Biomarker Activity (AID 2283078); details: primary human HUVEC with PBMC; actives raise or lower the signal
# Procedure, shortened: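 In this LPS system, chemical-treated human umbilical vein endothelium/PBMC co-cultures were harvested at 24 h for IL-8 ELISA.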
# [8] = BSK_LPS_SRB: Viability Assessment in the BioMAP Diversity Plus: LPS Assay (AID 2283079); details: primary human HUVEC with PBMC;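 note: total protein by sulforhodamine B absorbance as a cytotoxicity measure; measured one day after compound addition; fitted in both directions against DMSO so loss or gain of signal counts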
# Procedure, shortened: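 Cytotoxicity endpoint in human endothelial–PBMC co-culture: 24 h exposure, then SRB (0.1%) staining, 560 nm read.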
# [9] = read-out: Interleukin-1 alpha (IL1a), IL1A (gene 3552); assay: BSK_LPS_IL1a: BioMAP Diversity Plus: LPS Assay for Interleukin-1 alpha (IL1a) Biomarker Activity (AID 2283080); details: primary human HUVEC with PBMC; actives raise or lower the signal
# Procedure, shortened: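 Primary human HUVEC and PBMC co-culture stimulated with LPS is dosed and harvested at 24 h. Both increases and decreases in ELISA-measured IL-1a are scored relative to DMSO.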
# [10] = read-out: Monocyte Chemoattractant Protein-1 (MCP1), CCL2 (gene 6347); assay: BSK_LPS_MCP1: BioMAP Diversity Plus: LPS Assay for Monocyte Chemoattractant Protein-1 (MCP1) Biomarker Activity (AID 2283081); details: primary human HUVEC with PBMC; actives raise or lower the signal;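 for AC50: secreted MCP-1 protein quantified by ELISA in culture supernatant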
# Procedure, shortened: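 Values derive from bidirectional fitting against DMSO of ELISA-measured MCP-1 in a human primary endothelial and mononuclear cell co-culture, 24 h after chemical addition under LPS activation.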
# [11] = BSK_LPS_PGE2: BioMAP Diversity Plus: LPS Assay for Prostaglandin E2 (PGE2) Biomarker Activity (AID 2283082); details: primary human HUVEC with PBMC; actives raise or lower the signal;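 for AC50: secreted prostaglandin E2 measured by ELISA in LPS-stimulated co-culture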
# Procedure, shortened: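 Primary human endothelial cells and blood mononuclear cells, co-cultured with LPS, receive test chemical; PGE2 ELISA follows at 24 h, with SRB-stained parallel cultures flagging cytotoxicity.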
# [12] = read-out: Macrophage colony-stimulating factor (MCSF), CSF1 (gene 1435); assay: BSK_LPS_MCSF: BioMAP Diversity Plus: LPS Assay for Macrophage colony-stimulating factor (MCSF) Biomarker Activity (AID 2283083); details: primary human HUVEC with PBMC; actives raise or lower the signal
# Procedure, shortened: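 Bidirectional fit versus DMSO of ELISA-measured M-CSF in co-cultured human umbilical vein endothelial cells and PBMC, sampled 24 h after dosing.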
# [13] = read-out: Tissue Factor, F3 (gene 2152); assay: BSK_LPS_TissueFactor: BioMAP Diversity Plus: LPS Assay for Tissue Factor Biomarker Activity (AID 2283084); details: primary human HUVEC with PBMC; actives raise or lower the signal
# Procedure, shortened: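 Read-out: CD142 ELISA, 24 h. System: LPS-driven human endothelial/PBMC co-culture. Analysis: up- or down-signal fitted against DMSO.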
# [14] = read-out: Tumor necrosis factor (Homo sapiens) (UniProt P01375); assay: BSK_LPS_TNFa: BioMAP Diversity Plus: LPS Assay for Tumour Necrosis Factor alpha (TNFa) Biomarker Activity (AID 2283085); details: primary human HUVEC with PBMC; actives raise or lower the signal
# Procedure, shortened: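 ELISA-based TNFa endpoint in a human endothelial–PBMC co-culture sampled 24 h post-exposure. Curves were fitted in both directions using DMSO as baseline of activity.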
# [15] = read-out: Vascular cell adhesion molecule 1 (VCAM1), VCAM1 (gene 7412); assay: BSK_LPS_VCAM1: BioMAP Diversity Plus: LPS Assay for Vascular cell adhesion molecule 1 (VCAM1) Biomarker Activity (AID 2283086); details: primary human HUVEC with PBMC; actives raise or lower the signal
# Procedure, shortened: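 Measured by ELISA: VCAM-1 in LPS-activated HUVEC/PBMC co-cultures 24 h after treatment. Values reflect bidirectional fitting with DMSO as baseline.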
# CD38, CD38 (gene 952) = assay: BSK_SAg_CD38: BioMAP Diversity Plus: SAg Assay for CD38 Biomarker Activity (AID 2283087); details: primary human HUVEC with PBMC; actives raise or lower the signal
# Procedure, shortened: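 Measures CD38 on a human endothelial/PBMC co-culture driven by SEB and TSST-1, 24 h after compound exposure, using ELISA with fluorescence detection; DMSO defines baseline for bidirectional curve fitting.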
# CD40, CD40 (gene 958) [16] = assay: BSK_SAg_CD40: BioMAP Diversity Plus: SAg Assay for CD40 Biomarker Activity (AID 2283088); details: primary human HUVEC with PBMC; actives raise or lower the signal
# Procedure, shortened: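 Endpoint derived by fitting increases or decreases versus DMSO controls. CD40 is detected by fluorescence ELISA in a human vascular co-culture of endothelium and PBMC at 24 h.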
# CD69, CD69 (gene 969) = assay: BSK_SAg_CD69: BioMAP Diversity Plus: SAg Assay for CD69 Biomarker Activity (AID 2283089); details: primary human HUVEC with PBMC; actives raise or lower the signal;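 for AC50: cell surface CD69 protein quantified by ELISA with fluorescence detection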
# Procedure, shortened: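 Endothelial/PBMC co-culture; chemical added; 24 h incubation; CD69 ELISA with fluorescence detection; bidirectional fit vs DMSO.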
# [17] = read-out: Monocyte Chemoattractant Protein-1 (MCP1), CCL2 (gene 6347); assay: BSK_SAg_MCP1: BioMAP Diversity Plus: SAg Assay for Monocyte Chemoattractant Protein-1 (MCP1) Biomarker Activity (AID 2283090); details: primary human HUVEC with PBMC; actives raise or lower the signal
# Procedure, shortened: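 Values derive from bidirectional fitting of ELISA-measured MCP1 against DMSO controls. Readings were taken 24 h after dosing human vascular endothelial cells co-cultured with peripheral blood mononuclear cells under superantigen stimulation.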
# CD40, CD40 (gene 958) [18] = assay: BSK_LPS_CD40: BioMAP Diversity Plus: LPS Assay for CD40 Biomarker Activity (AID 2283076); details: primary human HUVEC with PBMC; actives raise or lower the signal
# Procedure, shortened: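 Using a multiplexed primary human co-culture (umbilical vein endothelium plus PBMC), CD40 was read by ELISA 24 h after dosing, with cytotoxicity tracked by sulforhodamine B staining of parallel cultures and activity fitted bidirectionally versus DMSO.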
# Tumor necrosis factor (Homo sapiens), sequence (P01375 whole entry, looked up): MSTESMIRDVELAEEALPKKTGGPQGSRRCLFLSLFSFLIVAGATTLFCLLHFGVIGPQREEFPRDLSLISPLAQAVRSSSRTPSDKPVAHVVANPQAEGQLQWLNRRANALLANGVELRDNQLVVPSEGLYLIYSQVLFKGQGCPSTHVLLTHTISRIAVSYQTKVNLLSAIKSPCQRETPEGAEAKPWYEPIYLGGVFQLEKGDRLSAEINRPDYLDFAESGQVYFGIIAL
# E-selectin (Homo sapiens), sequence (P16581 whole entry, looked up): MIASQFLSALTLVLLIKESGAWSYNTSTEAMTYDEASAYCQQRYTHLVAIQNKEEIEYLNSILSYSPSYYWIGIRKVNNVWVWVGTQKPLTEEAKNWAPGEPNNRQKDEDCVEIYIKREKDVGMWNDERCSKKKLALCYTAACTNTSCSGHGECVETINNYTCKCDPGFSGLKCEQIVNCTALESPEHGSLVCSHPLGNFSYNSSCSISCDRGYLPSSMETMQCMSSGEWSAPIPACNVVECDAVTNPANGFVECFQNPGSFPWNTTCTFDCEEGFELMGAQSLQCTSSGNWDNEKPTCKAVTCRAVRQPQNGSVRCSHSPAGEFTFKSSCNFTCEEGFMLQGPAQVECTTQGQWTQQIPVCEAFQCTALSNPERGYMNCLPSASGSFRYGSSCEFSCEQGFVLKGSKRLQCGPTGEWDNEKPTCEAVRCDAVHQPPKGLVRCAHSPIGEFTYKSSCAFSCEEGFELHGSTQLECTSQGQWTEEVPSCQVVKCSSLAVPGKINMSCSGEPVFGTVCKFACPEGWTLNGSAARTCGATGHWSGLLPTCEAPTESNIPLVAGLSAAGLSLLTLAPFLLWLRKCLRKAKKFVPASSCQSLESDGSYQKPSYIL
structure (smiles),measurement,setting,value
O=C(O)c1cc(Oc2ccc(C(F)(F)F)cc2Cl)ccc1[N+](=O)[O-],outcome,[1],inactive
same,outcome,[2],inactive
same,outcome,[3],inactive
same,outcome,[4],inactive
same,outcome,[5],inactive
same,outcome,[6],inactive
same,outcome,[7],inactive
same,outcome,[8],inactive
same,outcome,[9],inactive
same,outcome,[10],inactive
same,AC50,[11],16.4 µM (active)
same,outcome,[12],inactive
same,outcome,[13],inactive
same,outcome,[14],inactive
same,outcome,[15],inactive
same,outcome,"CD38, CD38 (gene 952)",inactive
same,outcome,"CD40, CD40 (gene 958) [16]",inactive
same,outcome,"CD69, CD69 (gene 969)",inactive
same,outcome,[17],inactive
CC1=NNC(=O)N(/N=C/c2cccnc2)C1,outcome,[1],inactive
same,outcome,[2],inactive
same,outcome,[3],inactive
same,outcome,[4],inactive
same,outcome,[5],inactive
same,outcome,[6],inactive
same,outcome,[7],inactive
same,outcome,[8],inactive
same,outcome,[9],inactive
same,outcome,[10],inactive
same,outcome,[11],inactive
same,outcome,[12],inactive
same,outcome,[13],inactive
same,outcome,[14],inactive
same,outcome,[15],inactive
same,outcome,"CD38, CD38 (gene 952)",inactive
same,outcome,"CD40, CD40 (gene 958) [16]",inactive
same,outcome,[17],inactive
CC(COc1ccc(Oc2ccccc2)cc1)Oc1ccccn1 (centres undefined),outcome,[1],inactive
same,outcome,[2],inactive
same,outcome,[3],inactive
same,outcome,[4],inactive
same,outcome,[5],inactive
same,AC50,"CD40, CD40 (gene 958) [18]",20 µM (active)
same,outcome,[6],inactive
same,outcome,[7],inactive
same,outcome,[8],inactive
same,outcome,[9],inactive
same,outcome,[10],inactive
same,AC50,[11],3.97 µM (active)
same,outcome,[12],inactive
same,outcome,[13],inactive
same,outcome,[14],inactive
same,AC50,[15],0.843 µM (active)
same,outcome,"CD40, CD40 (gene 958) [16]",inactive
same,outcome,[17],inactive
C#CC(C)(C)NC(=O)c1cc(Cl)cc(Cl)c1,outcome,[1],inactive
same,outcome,[2],inactive
same,outcome,[3],inactive
same,outcome,[4],inactive
same,outcome,[5],inactive
same,outcome,[6],inactive
same,outcome,[7],inactive
same,outcome,[8],inactive
same,outcome,[9],inactive
same,outcome,[10],inactive
same,outcome,[11],inactive
same,outcome,[12],inactive
same,outcome,[13],inactive
same,outcome,[14],inactive
same,outcome,[15],inactive
same,outcome,"CD38, CD38 (gene 952)",inactive
same,outcome,"CD40, CD40 (gene 958) [16]",inactive
same,outcome,[17],inactive
CCOP(=O)(OCC)Oc1cc(C)nc(C(C)C)n1,AC50,[1],29.8 µM (active)
same,outcome,[2],inactive
same,AC50,[3],31.5 µM (active)
same,AC50,[4],30.3 µM (active)
same,AC50,[5],29.3 µM (active)
same,AC50,"CD40, CD40 (gene 958) [18]",14.4 µM (active)
same,outcome,[6],inactive
same,outcome,[7],inactive
same,outcome,[8],inactive
same,outcome,[9],inactive
same,outcome,[10],inactive
same,outcome,[11],inactive
same,outcome,[12],inactive
same,outcome,[13],inactive
same,outcome,[14],inactive
same,outcome,[15],inactive
same,outcome,"CD40, CD40 (gene 958) [16]",inactive
same,outcome,"CD69, CD69 (gene 969)",inactive
same,outcome,[17],inactive
CSC1=N[C@@](C)(c2ccccc2)C(=O)N1Nc1ccccc1,outcome,[2],inactive
same,outcome,[3],inactive
same,AC50,[4],29.9 µM (active)
same,outcome,[5],inactive
same,AC50,[6],10.6 µM (active)
same,AC50,[7],1.7 µM (active)
same,AC50,[8],20 µM (active)
same,outcome,[9],inactive
same,AC50,[10],15.2 µM (active)
same,AC50,[11],6.96 µM (active)
same,outcome,[12],inactive
same,outcome,[13],inactive
same,outcome,[14],inactive
same,outcome,[15],inactive
same,AC50,"CD40, CD40 (gene 958) [16]",11.4 µM (active)
same,AC50,"CD69, CD69 (gene 969)",11.5 µM (active)
same,AC50,[17],20 µM (active)

# Source: PubChem BioAssay (EPA / NIEHS)
